Screening results from PubChem.
Pf apPOL inh – Pf-apPOL inhibitors, biochemical, fluorescence; Recombinant Pf-apPOL, molecular beacon fluorescence, 1.5 h; inhibition, % at 10 µM; 210,000 compounds, 0.25% hits
mHTT CaM bind – mutant huntingtin-calmodulin interaction inhibitors – biochemical, AlphaScreen, primary screen; inhibition, % at 15 µM; 190,000 compounds, 3.6% hits; AlphaScreen His-mHTT/GST-CaM binding, luminescence
Numbers stand for hits; . = inactive; / = no result given. In the library only some 3.6% were active in any assay of this set; here they are far more common. No stated cut-off is given here; in the data, active means inhibition above about 50%; inactive means the rest.

SMILES | Pf apPOL inh | mHTT CaM bind
O=C(Cc1cccc(F)c1)N1CCC2(CC1)Nc1ccccc1-n1cccc12 | . | 59.1
O=C(CSc1nnc(-c2ccco2)c(-c2ccco2)n1)Nc1cccc([N+](=O)[O-])c1 | . | 98.0
CCCCN1C(=O)C(C)(C(=O)NCc2ccccc2Br)Oc2cccnc21 (centres undefined) | . | .
O=C(c1ccc2c(c1)nc1n2CCCCC1)N1CCN(c2ccccc2)CC1 | . | .
Cc1nc2cc(N)ccc2s1 | . | .
Cc1ccn2c(NCc3ccccc3)c(-c3ccccc3O)nc2c1 | . | 80.5
CCn1cc(-c2nc(C(=O)N3CCN(c4ccccc4)CC3)cs2)c2cccnc21 | . | 100
CCOc1ccc(C(=O)Cc2ccc(OC)c(OC)c2)cc1 | . | .
COc1ccc(-c2csc(/C(C#N)=C/c3ccc(OC)o3)n2)cc1 | . | 69
CC(C)(C)C(=O)C=C1C(=O)Nc2ccc(Br)cc21 | . | /
CCCCC[C@H](C)N1C[C@H](COCc2ccccc2)Oc2cc(N3CCC[C@H]3CO)ccc2S1(=O)=O | . | .
N=C1N=NC(c2ccccc2)=CS/C1=C\c1ccc(F)cc1 | . | 59
COc1ccc(C2/C=C\CN(Cc3ccco3)[C@@H](C)C(=O)N2Cc2ccc(F)cc2)cc1 (some centres undefined) | . | 92.8
Cc1ccc(NC(=O)N2CCC3(CC2)Nc2cc(F)ccc2-n2cccc23)cc1 | . | 61
O=C(COc1ccc(F)cc1)Nc1cc(F)c2nc(N3CCOCC3)ccc2c1 | . | .
CCOc1ccc(N2COc3ccc(Cl)cc3C2)cc1 | . | 81
CC(=O)Oc1ccc2c(=O)c(Oc3ccccc3)coc2c1 | . | .
CC(C)c1ccc(-n2ccnc(NC(=O)c3ccccn3)c2=O)cc1 | . | 91
COc1ccc(C=C2Oc3c(CN4CCN(CCO)CC4)c(O)cc(C)c3C2=O)c(OC)c1OC | . | .
COc1ccc(CNC(=O)c2cc3c(n2C)CCN(Cc2ccccc2)C3)cc1OC | . | .
CCn1cnnc1C1CCCCN1S(=O)(=O)c1ccc(C#N)cc1 (centres undefined) | . | .
COc1ccc(CN2COc3ccc4c(c3C2)OC(=Cc2ccco2)C4=O)cc1 | . | 51
CCCCC(=O)N1C/C=C\C(c2ccc(OC)cc2)N(Cc2ccc(F)cc2)C(=O)[C@@H]1Cc1ccccc1 (some centres undefined) | . | .
O=C1S/C(=C\c2ccc(O)c(O)c2)C(=O)N1c1ccc(Cl)cc1 | . | 88
Cc1ccc(C)c(N2CCN(C(=O)c3cn4c(n3)CCCC4)CC2)c1 | . | 51
SMILES | Pf apPOL inh | mHTT CaM bind
C=CCc1ccccc1OCC(O)CN1CCN(c2ccccc2)CC1 (centres undefined) | . | 74
O=C1[C@H](Cc2ccccc2)NCCCC[C@@H](c2ccco2)N1Cc1ccccc1 | . | .
CS(=O)(=O)N1CCN(C(=O)c2cc(-c3ccco3)[nH]n2)CC1 | . | .
Cc1cc(S(=O)(=O)N2CCC3(C2)C(=O)Nc2ccccc23)ccc1F (centres undefined) | . | 96
CN(C)C(=O)c1ccc(-c2nnc(NCc3ccccc3)c3ccccc23)cc1 | . | .
O=C1CC(N2CCN(C3CC(=O)N(c4ccc(F)cc4)C3=O)CC2)C(=O)N1c1ccc(F)cc1 (centres undefined) | . | .
COc1ccc(-c2ccc(CCC(=O)O)n2-c2ccc(OC)cc2OC)cc1 | . | .
O=C(Cc1ccc(F)cc1)N1CCc2[nH]cnc2C1c1ccncc1 (centres undefined) | . | .
Cc1ncsc1CN1CCC(c2nc(-c3ccccc3)no2)C1 (centres undefined) | . | .
COc1ccc(NC(=O)C2C(C=C(Cl)Cl)C2(C)C)cc1 (centres undefined) | . | .
CC(=O)Nc1cccc(-c2csc(Nc3ccc(C(=O)O)cc3)n2)c1 | . | .
Cc1ccsc1C1CC(c2ccc(Br)cc2)Nc2nnnn21 (centres undefined) | . | .
CC(=O)Nc1ccc(N=Cc2ccc(Cl)cc2Cl)cc1 | . | .
CC1CCCN(c2ccc(-c3noc(CN4CCSCC4)n3)cn2)C1 (centres undefined) | . | .
O=C(Nc1cccc(F)c1)c1ccc(N2CCC(NCc3ccccc3O)C2)nc1 (centres undefined) | . | .
Cn1nc(-c2nc(-c3cccc(F)c3)no2)c2c1CCN(C(=O)c1ccc(F)cc1F)C2 | . | .
CCOC(=O)C1CCN(CC(=O)c2ccc(OC)cc2)CC1 | . | /
Cc1noc(C)c1C1CCCN1Cc1cn(-c2ccccc2)nc1-c1cccs1 (centres undefined) | . | .
CC(=O)N1c2c(cc(Br)cc2S(=O)(=O)NC2CCCCC2C)CC1C (centres undefined) | . | .
COc1ccccc1C1CC(c2ccccc2)Nc2nc(N)nn21 (centres undefined) | . | .
CC(C)CSC1=NSC2=NC(=O)/C(=C\c3ccc([N+](=O)[O-])o3)C(=N)N12 | . | 79
Cn1nccc1C(=O)N1CC2CN(S(=O)(=O)c3cccc(F)c3)CC(C1)O2 | . | .
CCOC(=O)c1cccc(NC(=O)N2CCC3(CC2)Nc2cc(F)ccc2-n2cccc23)c1 | . | 68
COc1ccccc1NC1=CC(=NS(=O)(=O)c2ccccc2)c2ccccc2C1=O | . | 94
Cc1cccc(C2=NN(c3ccccc3)[C@@H](C(=O)N3CCOC3=O)[C@@H]2c2ccc([N+](=O)[O-])cc2)c1 | . | 54.4
SMILES | Pf apPOL inh | mHTT CaM bind
Cc1cc(Cl)c(OCCNCCO)c(Br)c1 | . | .
COc1cc2c(cc1OC)C(COc1ccc(F)cc1)N(C(=O)c1ccc(F)cc1)CC2 (centres undefined) | . | 57.0
COc1cc(NC(=O)c2cc3c(CO)cnc(C)c3oc2=O)cc(OC)c1OC | . | .
CCOC(=O)c1csc(C)n1 | . | /
COc1ccccc1CN=Cc1[nH]c2ccc(Br)c(Cl)c2c1O | . | 71.0
COc1cccc(/C=C2/SC(N3CCN(C)CC3)=NC2=O)c1OC | . | .
CC(C)NC(=O)N1CCc2c(c(-c3nc(C4CC4)no3)nn2C)C1 | . | .
CC1=NN(c2cccc(C(=O)O)c2)C(=O)/C1=C/c1ccc(-c2cc(Cl)ccc2Cl)o1 | . | .
CC(=O)N1CCC(c2nc(C(=O)N3CCOCC3)c(C)o2)CC1 | . | .
O=C1C(=Cc2ccc(Br)o2)C(=O)c2ccccc21 | . | 77
Cc1ccc(CN2CCCn3nc(C(=O)N4CCN(c5ccccc5)CC4)cc3C2=O)cc1 | . | .
COc1ccccc1N1CCN(C(=O)c2nn(-c3ccc(F)cc3)cc2OC)CC1 | . | 68
COc1ccc(-c2cc(C(F)(F)F)n3ncc(C(=O)N4CCCC4)c3n2)cc1 | . | .
COC(=O)C(=O)N1CCC(Cc2ccc(C(F)(F)F)cc2)CC1 | . | .
COCC(=O)Nc1cc(OC)c(NC(=O)c2ccccc2)cc1OC | . | .
COc1cc(NCc2cc(I)c(O)c(OC)c2)cc(OC)c1 | . | 88.8
Cc1ccccc1NC(=O)CN1CCC(c2nc(-c3ccncc3)no2)CC1 | . | .
CCN1c2cc(C)ccc2-n2cccc2C12CCN(C(=O)c1ccc3c(c1)OCO3)CC2 | . | 66
CC12CCC(O)CC1=CCC1C2CCC2(C)C(=NN)CCC12 (centres undefined) | . | .
